The text below walks through data of the supplement of paper PMC10681739.

In experiment [1] the target is T1, ETS1 (UniProt P14921).
T1 sequence: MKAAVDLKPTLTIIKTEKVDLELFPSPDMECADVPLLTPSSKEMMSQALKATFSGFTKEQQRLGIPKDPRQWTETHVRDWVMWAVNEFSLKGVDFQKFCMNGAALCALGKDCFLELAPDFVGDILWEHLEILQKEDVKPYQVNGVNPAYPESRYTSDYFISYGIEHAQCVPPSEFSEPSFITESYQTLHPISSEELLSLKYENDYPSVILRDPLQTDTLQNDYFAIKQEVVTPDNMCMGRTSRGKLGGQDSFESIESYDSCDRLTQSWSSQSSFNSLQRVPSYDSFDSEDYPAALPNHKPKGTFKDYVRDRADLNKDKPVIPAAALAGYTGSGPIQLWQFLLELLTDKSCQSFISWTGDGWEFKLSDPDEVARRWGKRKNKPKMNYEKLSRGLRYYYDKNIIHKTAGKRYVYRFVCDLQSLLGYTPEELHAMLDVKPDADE
The experiment in a line: ETS1 binding intensity (PBM fluorescence), ETS1 alone (arbitrary fluorescence units); higher = stronger binding. The note with it: ETS1 concentration 1 nM; RUNX1 concentration 0 nM.

For experiment [2], the target named is T1, ETS1. The experiment in a line: ETS1 binding intensity (PBM fluorescence) in presence of RUNX1, normalised to ETS1-only experiment (arbitrary fluorescence units); higher = stronger binding. Conditions: ETS1 concentration 1 nM; RUNX1 concentration 25 nM.
Experiment [3] concerns the target RUNX1 (UniProt Q01196). Kind of experiment: RUNX1 binding intensity (PBM fluorescence) in presence of ETS1, normalised to RUNX1-only experiment (arbitrary fluorescence units); higher = stronger binding. Conditions: RUNX1 concentration 2 nM; ETS1 concentration 25 nM. The procedure:
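Cooperative gcPBM on 36-bp genomic probes with neighbouring ETS1 and RUNX1 sites. Recombinant human RUNX1 (2 nM) was incubated alone or with ETS1 (25 nM) and detected with anti-RUNX1 antibody plus Alexa488 secondary. Values are medians over 4 replicate spots; the RUNX1+ETS1 data were normalised to the RUNX1-only data. The probes sit in constant array flanks that are not printed.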
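Throughout, for RUNX1 binding intensity (PBM fluorescence) in presence of ETS1, normalised to RUNX1-only experiment: Full-length recombinant human ETS1 or RUNX1 bound to double-stranded 36-bp genomic probes on microarrays, detected by protein-specific primary antibody and Alexa488 secondary, spot fluorescence as median of four replicate spots.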

RUNX1, sequence (Q01196 whole entry): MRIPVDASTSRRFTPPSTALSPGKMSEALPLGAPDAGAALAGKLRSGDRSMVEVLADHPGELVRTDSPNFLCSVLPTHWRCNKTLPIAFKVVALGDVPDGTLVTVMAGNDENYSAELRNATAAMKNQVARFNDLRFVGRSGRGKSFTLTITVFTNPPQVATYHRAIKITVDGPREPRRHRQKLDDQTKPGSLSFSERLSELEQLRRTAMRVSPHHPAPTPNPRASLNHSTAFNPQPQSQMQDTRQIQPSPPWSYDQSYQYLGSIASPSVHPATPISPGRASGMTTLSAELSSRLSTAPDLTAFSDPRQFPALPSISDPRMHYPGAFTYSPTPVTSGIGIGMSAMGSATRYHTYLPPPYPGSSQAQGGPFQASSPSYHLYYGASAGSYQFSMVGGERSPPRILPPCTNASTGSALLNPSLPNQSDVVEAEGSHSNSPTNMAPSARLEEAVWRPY

As for GAAATTTCCGCTTTCTTTCTGCAGCAGGAACCGCGG, the values for the ETS1 binding intensity in experiment [1] and in experiment [2] were 2670 and 2590, respectively. The RUNX1 binding intensity in experiment [3] was found to be 2550.

For the sequence GCTTCTGAGGAAGTGCGTTCTGTGGGTAGGTGGAGT, the ETS1 binding intensity came out at 677 in experiment [1] and 1000 in experiment [2]. The RUNX1 binding intensity in experiment [3] was 918.

As to AGCTAAACCCAGTTCCGGTGCTGTGGGGAGCTCAGA, the ETS1 binding intensity in experiment [1] was 858; in experiment [2], 908. Further, in experiment [3], the RUNX1 binding intensity came out at 1990.

CTAGCTGTGGACAGGAAACGAGTGGTTTTTGTGATC: the ETS1 binding intensity in experiment [1] stood at 5270; in experiment [2] it was 8040. For the same sequence, the RUNX1 binding intensity in experiment [3] turned out to be 1400.

Take CTTCTACTTCCTGCCCCGCCCCCAGCTGTGGTCACA: the ETS1 binding intensity stood at 1420 in experiment [1] and 3150 in experiment [2]. In addition, the RUNX1 binding intensity in experiment [3] amounted to 3430.

For TCCCGAGAGCCGGAAGCAGCCGCAGGCCCCGCCACA, the figures for the ETS1 binding intensity in experiment [1] and in experiment [2] were 3950 and 4410, respectively. Besides, in experiment [3], the RUNX1 binding intensity was 1330.

With ACCCTGAAATTACCCGGATGTGGTCCCCGCGCGCGC, the figures for the ETS1 binding intensity in experiment [1] and in experiment [2] were 6470 and 8100, respectively. For the same sequence, the RUNX1 binding intensity in experiment [3] came to 1930.

As to TTTGATTTCCTGTCTCCATGTTGTGGTCAAGATTGC, the ETS1 binding intensity came out at 1080 in experiment [1] and 2990 in experiment [2]. For the same sequence, in experiment [3], the RUNX1 binding intensity was 4420.

In the case of CGCCTACTCTACTTCCGCGGTCGGCCGGGTAAGGAC, the results for the ETS1 binding intensity in experiment [1] and in experiment [2] were 603 and 754, respectively. In addition, the RUNX1 binding intensity in experiment [3] was 2900.

For CGGGTGGTGGCAGGATGTGGGTAGGGGGCCAGGCGA, the ETS1 binding intensity came out at 2930 in experiment [1] and 6860 in experiment [2]. Also, the RUNX1 binding intensity in experiment [3] was determined as 2560.

For AGTGGCTACCACTTCCTTCTCTTACCACAGTTCCTT, the ETS1 binding intensity in experiment [1] was 442; in experiment [2], 607. Further, in experiment [3], the RUNX1 binding intensity was 4520.

Turning to CTCTCTGGGCGGAAGGAACGCGGTCACCCTGAGAAA, the ETS1 binding intensity in experiment [1] came out at 547; in experiment [2] it was 968. Besides, the RUNX1 binding intensity in experiment [3] came to 871.

As to GGAACAGGAAAAGCCTCCGGCAGCCCCTGCGGGCGG, the ETS1 binding intensity in experiment [1] was 539; in experiment [2] it was 941. For the same sequence, the RUNX1 binding intensity in experiment [3] is 920.

In the case of TGCCGGGCCCCGGATGTCACCGCAGCCGCCATCTTA, the ETS1 binding intensity in experiment [1] stood at 2460; in experiment [2], 6730. Also, in experiment [3], the RUNX1 binding intensity came out at 1990.

With TTTTATCCTTCCTTTTTTGTTCTTTGTGGTGGAGGT, the ETS1 binding intensity in experiment [1] came to 465; in experiment [2], 521. The RUNX1 binding intensity in experiment [3] turned out to be 2040.
